# Laboratory results: PubChem BioAssay
# Calls of active or inactive are those of the source. Unless noted, how the calls were made is not given here.
# Legend:
# [1] = test system: Wnt5a (protein binding on small-molecule microarray); assay: Wnt5a binders on small-molecule microarray, primary screen, biophysical, 635/667 nm fluorescence (AID 1142); conditions: 635 nm fluorescence, higher = more signal;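 further: fluorescence read at 667 nm with signal to noise per printed feature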
# [2] = cell viability in Huh7 cells, primary screen, cytotoxicity control for HCV replication inhibitor project, CellTiter-Glo luminescence, basal, 48 h (AID 1143); conditions: Huh7 HCV replicon, higher = more signal, called active from +8 up or from −8 down;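 further: Huh7 hepatoma cells carrying a hepatitis C replication reporter with no stimulus; test concentration not given here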
# [3] = P. aeruginosa biofilm formation inhibitors, primary screen, PAO1 strain, BacTiter-Glo luminescence, LB-PBS (AID 1144); conditions: 12 h, higher = more signal
# [4] = CREB reporter modulators without forskolin, primary screen, cell-based, PC12, CRE-LacZ reporter, unstimulated (AID 1145); conditions: no forskolin, luminescence, 4.5 h, higher = more signal, called active from +8 up or from −8 down
# [5] = CREB reporter modulators under forskolin, primary screen, cell-based, PC12, CRE-LacZ reporter, forskolin-stimulated (AID 1146); conditions: luminescence, 4.5 h, higher = more signal, called active from +8 up or from −8 down;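 further: PC12 cells with 6xCRE LacZ reporter stimulated by forskolin 10 µM; beta-galactosidase reporter signal reflecting CREB driven transcription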
# [6] = target: Streptavidin (Streptomyces avidinii) (UniProt P22629); assay: streptavidin binders on small-molecule microarray, primary screen, artefact control for SMM compound annotation, biophysical, 635/667 nm fluorescence (AID 1147); conditions: streptavidin binding, higher = more signal;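 further: signal reflects streptavidin binding to arrayed compounds as a control protein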
# [7] = small-molecule binders of probe aInhba, primary screen, biochemical, small-molecule microarray, 635/667 nm fluorescence (AID 1148); conditions: higher = more signal;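 further: score merges 667nm spot fluorescence with signal-to-noise for antibody binding to printed compounds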
# Torsin-1A (Homo sapiens) [8] = target: Torsin-1A (Homo sapiens) (UniProt O14656); assay: torsin A binders from cell lysate, primary screen, small-molecule microarray, wild-type, 635/667 nm (AID 1149); conditions: COS7 hTOR1A-WT lysate, 635 nm fluorescence, higher = more signal
# Torsin-1A (Homo sapiens) [9] = target: Torsin-1A (Homo sapiens) (UniProt O14656); assay: small-molecule binders of mutant TOR1A in lysate, primary screen, cell lysate, small-molecule microarray, COS7 lysate, 635/667 nm fluorescence (AID 1150); conditions: COS7 hTOR1A mutant lysate, 635 nm fluorescence, higher = more signal;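 further: score pools 667 nm emission and signal to noise measuring lysate protein binding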
# [10] = test system: Sonic hedgehog protein (Shh); assay: small-molecule binders of Shh protein, primary screen, biochemical, small-molecule microarray, 635/667 nm fluorescence (AID 1151); conditions: small-molecule microarray binding, 635 nm fluorescence; higher = more signal;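 further: Shh protein binding to compounds spotted on small-molecule microarray slides; score combines spot fluorescence intensity with signal-to-noise across triplicate slides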
# [11] = E. coli DRC41 culture turbidity changes, primary screen, E. coli filamentation inducer project, strain DRC41, OD650, 48 h (AID 1152);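 further: E. coli MC1000 strain DRC41 lacking acrAB efflux pump and sulA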; conditions: E. coli DRC41 (acrAB sulA), higher = more signal, called active from +8 up or from −8 down
# [12] = small-molecule binders of probe aLefty1, primary screen, biochemical, small-molecule microarray, 635/667 nm fluorescence (AID 1153); conditions: higher = more signal;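 further: score merges spot fluorescence with signal-to-noise ratio from the scanned slide images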
# [13] = PSAC antagonists in infected red cells, primary screen, cell-based, P. falciparum Indochina, OD700, 1 h (AID 1154); conditions: P. falciparum Indochina infected RBC osmotic lysis, higher = more signal, called active from +8 up or from −8 down
# [14] = PSAC antagonists in infected red cells, primary screen, cell-based, P. falciparum Indochina, OD700, 2 h (AID 1155);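 further: lysis reports solute entry through the parasite surface anion channel PSAC; channel blockers reduce lysis of infected cells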; conditions: P. falciparum Indochina infected erythrocytes, osmotic lysis OD700; higher = more signal, called active from +8 up or from −8 down
# [15] = osmotic lysis modulators in infected erythrocytes, primary screen, PSAC antagonist project, cell-based, P. falciparum Indochina, OD700, 3 h (AID 1156); conditions: higher = more signal, called active from +8 up or from −8 down
# [16] = PSAC antagonists in infected red cells, primary screen, cell-based, P. falciparum Indochina, OD700, 18 h (AID 1157); conditions: P. falciparum Indochina infected erythrocytes, osmotic lysis OD700, 18 h; higher = more signal, called active from +8 up or from −8 down
# [17] = modulators of S6 phosphorylation in cells, primary screen, cell-based, A549, cytoblot, luminescence, serum-stimulated (AID 1158); conditions: A549 phospho-S6 cytoblot, 5 h, higher = more signal;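 further: serum-stimulated A549 lung adenocarcinoma cells; signal is phosphorylated S6 detected by cytoblot immunostaining with HRP secondary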
# [18] = target: NADPH oxidase 2 (Homo sapiens) (UniProt P04839); assay: NOX2-dependent H2O2 signal modulators, primary screen, NOX inhibitor project, cell-based, HEK293-NOX2, PMA-stimulated, Amplex Red fluorescence (AID 1159); conditions: 45 min, higher = more signal, called active from +8 up or from −8 down; further: test concentration not given here
# [19] = target: NADPH oxidase 4 (Homo sapiens) (UniProt Q9NPH5); assay: NOX4-dependent H2O2 signal modulators, primary screen, NOX inhibitor project, cell-based, HEK293-NOX4, tetracycline-induced, Amplex Red fluorescence (AID 1160); conditions: 45 min, higher = more signal, called active from +8 up or from −8 down
# [20] = target: NADPH oxidase 5 (Homo sapiens) (UniProt Q96PH1); assay: NOX5-dependent H2O2 signal modulators, primary screen, NOX inhibitor project, cell-based, HEK293-NOX5, Amplex Red fluorescence (AID 1161); conditions: HEK293-NOX5, ionomycin, 45 min, higher = more signal
# NADPH oxidase 5 (Homo sapiens), sequence (Q96PH1 whole entry, looked up): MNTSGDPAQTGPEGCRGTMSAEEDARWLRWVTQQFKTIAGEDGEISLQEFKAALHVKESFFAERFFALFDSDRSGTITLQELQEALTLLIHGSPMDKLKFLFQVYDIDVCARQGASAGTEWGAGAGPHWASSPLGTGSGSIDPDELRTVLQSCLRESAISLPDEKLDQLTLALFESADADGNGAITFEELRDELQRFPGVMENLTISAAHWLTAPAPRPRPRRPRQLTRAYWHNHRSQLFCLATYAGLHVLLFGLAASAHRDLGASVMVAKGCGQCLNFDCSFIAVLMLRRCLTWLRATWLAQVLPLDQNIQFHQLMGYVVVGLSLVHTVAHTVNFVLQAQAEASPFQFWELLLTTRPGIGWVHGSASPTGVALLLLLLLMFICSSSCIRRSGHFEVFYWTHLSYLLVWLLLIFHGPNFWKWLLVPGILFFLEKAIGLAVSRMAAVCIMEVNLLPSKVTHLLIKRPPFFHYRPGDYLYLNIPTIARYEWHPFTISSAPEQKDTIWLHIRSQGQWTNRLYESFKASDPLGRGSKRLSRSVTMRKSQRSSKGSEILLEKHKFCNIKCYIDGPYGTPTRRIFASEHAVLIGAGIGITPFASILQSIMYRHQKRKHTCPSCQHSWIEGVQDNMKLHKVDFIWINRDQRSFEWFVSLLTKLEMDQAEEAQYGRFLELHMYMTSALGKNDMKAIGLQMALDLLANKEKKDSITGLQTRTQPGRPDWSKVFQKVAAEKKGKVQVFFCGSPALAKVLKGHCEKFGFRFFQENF
# NADPH oxidase 4 (Homo sapiens), sequence (Q9NPH5 whole entry, looked up): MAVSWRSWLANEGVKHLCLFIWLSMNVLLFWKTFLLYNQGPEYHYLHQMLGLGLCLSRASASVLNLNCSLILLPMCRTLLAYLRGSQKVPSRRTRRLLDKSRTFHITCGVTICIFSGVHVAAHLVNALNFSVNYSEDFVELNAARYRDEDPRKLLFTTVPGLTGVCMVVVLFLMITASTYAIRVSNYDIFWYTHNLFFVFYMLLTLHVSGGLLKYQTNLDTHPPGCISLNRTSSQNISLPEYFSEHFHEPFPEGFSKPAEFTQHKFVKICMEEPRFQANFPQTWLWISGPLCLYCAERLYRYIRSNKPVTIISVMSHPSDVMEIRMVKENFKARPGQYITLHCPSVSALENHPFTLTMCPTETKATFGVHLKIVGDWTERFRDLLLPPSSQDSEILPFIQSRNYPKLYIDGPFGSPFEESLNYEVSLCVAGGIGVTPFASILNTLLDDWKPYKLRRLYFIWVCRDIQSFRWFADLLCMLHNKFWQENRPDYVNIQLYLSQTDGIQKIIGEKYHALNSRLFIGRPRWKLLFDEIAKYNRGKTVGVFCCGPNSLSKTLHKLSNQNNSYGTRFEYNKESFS
# Torsin-1A (Homo sapiens), sequence (O14656 whole entry, looked up): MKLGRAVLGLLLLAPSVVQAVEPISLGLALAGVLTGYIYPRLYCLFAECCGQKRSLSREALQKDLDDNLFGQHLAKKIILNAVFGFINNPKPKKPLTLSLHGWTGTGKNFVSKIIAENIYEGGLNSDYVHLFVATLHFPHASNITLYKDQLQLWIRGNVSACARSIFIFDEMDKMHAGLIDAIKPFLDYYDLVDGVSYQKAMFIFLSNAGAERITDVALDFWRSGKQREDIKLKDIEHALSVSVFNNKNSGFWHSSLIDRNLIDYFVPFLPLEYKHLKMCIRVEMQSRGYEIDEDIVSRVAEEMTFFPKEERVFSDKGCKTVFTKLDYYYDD
# Streptavidin (Streptomyces avidinii), sequence (P22629 whole entry, looked up): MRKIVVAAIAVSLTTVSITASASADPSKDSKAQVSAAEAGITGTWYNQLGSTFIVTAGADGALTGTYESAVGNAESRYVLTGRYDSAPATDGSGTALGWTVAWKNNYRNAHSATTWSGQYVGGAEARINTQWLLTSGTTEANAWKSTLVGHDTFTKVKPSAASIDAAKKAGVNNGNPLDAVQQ
# NADPH oxidase 2 (Homo sapiens), sequence (P04839 whole entry, looked up): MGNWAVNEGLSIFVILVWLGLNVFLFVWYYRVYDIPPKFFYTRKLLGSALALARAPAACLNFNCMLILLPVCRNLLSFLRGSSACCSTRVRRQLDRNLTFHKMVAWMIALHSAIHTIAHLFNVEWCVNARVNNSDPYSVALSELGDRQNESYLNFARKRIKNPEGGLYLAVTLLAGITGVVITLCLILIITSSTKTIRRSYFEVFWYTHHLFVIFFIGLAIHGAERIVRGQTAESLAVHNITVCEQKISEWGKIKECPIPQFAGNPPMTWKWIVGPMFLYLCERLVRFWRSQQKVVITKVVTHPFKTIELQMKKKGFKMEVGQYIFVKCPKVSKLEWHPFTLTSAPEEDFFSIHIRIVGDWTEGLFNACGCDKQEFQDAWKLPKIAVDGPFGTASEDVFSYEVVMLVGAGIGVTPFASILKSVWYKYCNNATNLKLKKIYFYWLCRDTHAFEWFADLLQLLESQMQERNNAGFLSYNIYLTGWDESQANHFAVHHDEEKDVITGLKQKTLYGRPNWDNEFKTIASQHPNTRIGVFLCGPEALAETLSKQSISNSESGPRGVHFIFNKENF
Compound,composite z-score [1],z-score [2],z-score [3],z-score [4],z-score [5],composite z-score [6],composite z-score [7],composite z-score (Torsin-1A (Homo sapiens) [8]),composite z-score (Torsin-1A (Homo sapiens) [9]),composite z-score [10],z-score [11],composite z-score [12],z-score [13],z-score [14],z-score [15],z-score [16],z-score [17],z-score [18],z-score [19],z-score [20]
CN(C)c1ccc(C(O)C2C=CC3C(=O)NC(=O)C3N2Nc2ccccn2)cc1 (stereo not given),0.0094,1 (inactive),0.161 (inactive),-1.49 (inactive),0.337 (inactive),0.0863,-0.152,1.05,0.927,0.862,-1.5 (inactive),0.201,0.85 (inactive),0.123 (inactive),-0.693 (inactive),0.408 (inactive),-0.888,-2.21 (inactive),-4.43 (inactive),-4.16
O=C1OCCC=C[C@H]2OC34C=CCN(c5ccc6ccccc6c5)C(=O)[C@H]3N(CCCO)C(=O)[C@@H]4C12 (stereo not given in full),-1.2,-2.26 (inactive),-0.633 (inactive),-0.0778 (inactive),-0.301 (inactive),-1.16,-0.239,-1.44,-1.79,-1.93,0.181 (inactive),-0.291,0.204 (inactive),-0.568 (inactive),0.676 (inactive),-1.27 (inactive),0.684,0.755 (inactive),-0.644 (inactive),0.741
[N-]=[N+]=Nc1ccccc1C[C@@]1(C(=O)N2CCOCC2)N=C(c2ccc(OCCCO)cc2)O[C@@H]1c1ccccc1,1.21,-4.54 (inactive),0.83 (inactive),1.64 (inactive),-0.197 (inactive),0.269,-0.135,0.156,0.53,-0.227,0.345 (inactive),-0.88,28.5 (active),23.8 (active),3.6 (inactive),2.07 (inactive),-0.0419,0.437 (inactive),0.265 (inactive),-1.66
CN(C)C(=O)[C@]1(Cc2ccccc2CN=[N+]=[N-])N=C(c2ccc(OCCCO)cc2)O[C@@H]1c1ccccc1,0.682,-5.61 (inactive),-0.528 (inactive),0.502 (inactive),-0.579 (inactive),0.792,0.111,0.178,0.729,-0.18,-0.532 (inactive),0.457,27.1 (active),22.9 (active),1.76 (inactive),0.96 (inactive),1.87,-4 (inactive),-2.05 (inactive),-1.94
C=CCC(OC(C)=O)[C@@H]1[C@@H](N(Cc2ccc(-c3ccccc3)cc2)C(=O)c2ccc(-c3ccccc3)cc2)c2cc(OCCCO)ccc2N1C(=O)c1ccc2ccccc2c1 (stereo not given in full),0.028,0.39 (inactive),-0.0995 (inactive),-0.23 (inactive),0.318 (inactive),0.485,-0.101,0.0449,-0.0178,0.255,-0.75 (inactive),0.445,0.225 (inactive),-0.135 (inactive),-0.503 (inactive),-0.0602 (inactive),0.6,0.707 (inactive),0.987 (inactive),0.99
[N-]=[N+]=Nc1ccccc1C[C@]1(C(=O)NCC(O)CO)COC(c2ccc(OCCCO)cc2)=N1 (stereo not given in full),0.123,-0.231 (inactive),-0.3 (inactive),0.493 (inactive),-1.1 (inactive),0.305,-0.0131,1.3,1.72,-1.46,0.759 (inactive),0.0512,22.8 (active),4.35 (inactive),3.57 (inactive),1.06 (inactive),0.575,1.52 (inactive),0.179 (inactive),-1.13
COc1ccccc1CN1C(=O)c2ccccc2[C@](Cc2ccccc2I)(C(=O)O)[C@@H]1c1ccc(CO)cc1,0.638,-1.03 (inactive),0.776 (inactive),0.145 (inactive),-0.677 (inactive),1.09,0.0753,0.399,1.54,1.61,1.03 (inactive),0.0366,5.55 (inactive),1.09 (inactive),-0.0546 (inactive),0.426 (inactive),-0.523,1.03 (inactive),0.616 (inactive),0.646
COC(=O)c1c(CC[C@@H](CO)NC(=O)N[C@@H](C)Cn2cc(-c3ccccn3)nn2)oc(C(C)=O)c1C(=O)OC,0.182,-2.77 (inactive),-0.243 (inactive),1.21 (inactive),0.363 (inactive),-0.893,0.154,0.372,0.591,1.74,-0.476 (inactive),-0.106,1.71 (inactive),-1.15 (inactive),0.613 (inactive),-1.08 (inactive),0.42,-3.95 (inactive),-2.23 (inactive),-3.06
CC(C)NC(=O)[C@@]1(c2ccc([N+](=O)[O-])cc2)CC(=O)N(C2CCCCC2)[C@@H]1c1ccc(CO)cc1,0.34,-2.26 (inactive),-0.177 (inactive),1.09 (inactive),-0.0351 (inactive),0.119,-0.12,0.574,0.5,1.68,1.1 (inactive),-0.154,0.66 (inactive),0.168 (inactive),0.18 (inactive),-0.0376 (inactive),-0.391,0.0357 (inactive),0.164 (inactive),-0.229
